# About 83,000 compounds went through this panel and 20% of them were active in at least one assay; those are over-represented in the sample as a whole.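 In brief: 96-well plates, 48 h treatment, single concentration, percent growth endpoint.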 Unmarked numbers belong to inactive results. The source made the active and inactive calls.
# Test system: HS 578T breast
# Test: NCI-60 one-dose screen, 48 h (100 = growth as untreated, 0 = no growth, -100 = all killed)
# Settings: 10 µM unless noted
# Method: Growth inhibition of the HS 578T human tumor cell line is measured as a screen for anti-cancer activity. Cells are grown in 96 well plates and exposed to the test compound for 48 hours. Compounds are tested at a single concentration, which is 10^-5 M for most compounds. The reported endpoint is percent growth (GI% or GIPRCNT), where numbers from 0 - 100% represent growth inhibition, and numbers from -100% - 0 represent cell death. For example, a value of 40 represents 60% growth inhibition. A value of 0 means no net growth occurred over the course of the experiment. A value of -40 indicates 40% of cells at the beginning of the experiment died by the end of the experiment. A value of -100 means all cells are dead at the end of the experiment.
# NCI-60 Human Tumor Cell Lines Screen was performed using the standard one-dose NCI protocol, which is described in more detail at https://dtp.cancer.gov/discovery_development/nci-60/default.htm.
# Compounds with GIPRCNT values below 10 were considered active. Activity score was based on GIPRCNT using the following formula: […]
# Score is 0 for GIPRCNT values of 100 or above, 50 for GIPRCNT values of 0, and 100 for GIPRCNT values of -100.
row,Compound,growth
1,CCOC(=O)C1(N)CCCCC1,88.6%
2,Oc1cccnc1CN1CCCC1,104%
3,CSc1nsc(N)n1,90.7%
4,CC(O)C(F)(F)C(F)(F)C(F)(F)F (stereo not given),105%
5,COc1cc(C(=O)N2CCN(c3ccccc3)CC2)c2ccccc2n1,27%
6,C1Cc2onc(-c3noc4c3CCC4)c2C1,114%
7,c1ccc2c(NCCCN3CCN(CCCNc4c5ccccc5nc5ccccc45)CC3)c3ccccc3nc2c1,-19.1% [100 µM] (active)
8,O=[n+]1ccn([O-])c2ccccc21,89.4%
9,CC1CC2C3CCC4=CC(=O)CCC4(C)C3CCC2(C)C1(O)C(=O)CO (stereo not given),123%
10,CCOP(=O)(NC(c1ccccc1)c1ccccc1)OCC,107%
11,CCCC(OC(C)=O)c1ccc2c(c1)OCO2 (stereo not given),99.6%
12,CN(C(=S)S(=O)(=O)C12CC3CC(CC(C3)C1)C2)c1ccccc1,85%
13,COC(=O)c1cccc([N+](=O)[O-])c1,102%
14,Cc1c(-c2ccc(C3CCCCC3)cc2)nc2ccc(F)cc2c1C(=O)O,75.3%
15,CCCCOC(=O)c1ccccc1O,103%
16,CC(CC(CCC(=O)O)(c1ccccc1)c1ccccc1)N(C)C (stereo not given),106%
17,C#CCSc1nnnn1-c1ccccc1,102%
18,COc1cc2c(c(OC)c1OC)-c1ccc(SC)c(=O)cc1[C@@H](NC1OC(CO)C(O)C(O)C1O)CC2 (stereo not given in full),28.5%
19,Cc1ccc(S(N)(=O)=O)cc1Cl,117%
20,O=C1Nc2ccccc2/C1=C\c1ccccc1O,86.2%

row,Compound,growth
1,Oc1ccc(N=Cc2ccc(OCc3ccccc3)cc2)cc1,104%
2,CCOC(=O)/C(C#N)=C\c1c[nH]c2ccccc12,116%
3,Cc1cc(NC(=O)c2ccccc2)c(Cl)cc1N,109%
4,COC1CC(OC(=O)c2ccc([N+](=O)[O-])cc2)C(COC(=O)c2ccc([N+](=O)[O-])cc2)O1 (stereo not given),109%
5,CSCCC(NC(=O)C(Cl)Cl)C(=O)O (stereo not given),97.8%
6,COc1cc(CC#N)c([N+](=O)[O-])cc1OC,117%
7,Cc1cc(CC(=O)NCCO)n(CCO)c(=O)c1,101%
8,NC(=O)NCCO,94.2%
9,NC(=S)c1c(N)n(C2OC(CO)C(O)C2O)c2ncnc(N)c12 (stereo not given),-20.1% (active)
10,Nc1cccc2cccc(O)c12,82.1%
11,C[n+]1cc2cc3c(cc2c2ccccc21)OCO3,42.1%
12,OC(CCN1CCCCC1)(c1ccccc1)c1ccccc1,107%
13,CC(=O)CSc1ncnc2nc[nH]c12,116%
14,CC(=O)NC(CCC(=O)c1ccccc1)C(=O)O (stereo not given),108%
15,O=C(O)c1c[nH]c2ccccc2c1=O,112%
16,COc1ccc(NNS(=O)(=O)O)cc1,92.2%
17,C/C(=N\Nc1ccc([N+](=O)[O-])cc1[N+](=O)[O-])c1ccc(Br)cc1,104%
18,CCCOCc1cn[nH]n1,114%
19,O=C(Nc1c(Cl)cc(Cl)cc1Cl)ON=C1CCCCC1,99.3%
20,C=C(C)COc1ccc(C(C)(C)C)cc1,90.1%

# Reference: PubChem BioAssay (NCI)
